Screens from PubChem BioAssay.
Hits are enriched below; roughly 2.5% of the tested compounds scored in any of these assays.
Cruzain noTriton – qHTS Assay for Promiscuous and Specific Inhibitors of Cruzain (without detergent); purified cruzain, Z-FR-AMC fluorescence, no detergent; Potency, µM, most hits filed as inhibitors; actives 2.3% (n = 200,000); Cruzipain (Trypanosoma cruzi), P25779; AID 1476, 2009; further: nearly all actives have a fitted effect of over 40% in size
Target sequence (P25779 123-467 limits assumed): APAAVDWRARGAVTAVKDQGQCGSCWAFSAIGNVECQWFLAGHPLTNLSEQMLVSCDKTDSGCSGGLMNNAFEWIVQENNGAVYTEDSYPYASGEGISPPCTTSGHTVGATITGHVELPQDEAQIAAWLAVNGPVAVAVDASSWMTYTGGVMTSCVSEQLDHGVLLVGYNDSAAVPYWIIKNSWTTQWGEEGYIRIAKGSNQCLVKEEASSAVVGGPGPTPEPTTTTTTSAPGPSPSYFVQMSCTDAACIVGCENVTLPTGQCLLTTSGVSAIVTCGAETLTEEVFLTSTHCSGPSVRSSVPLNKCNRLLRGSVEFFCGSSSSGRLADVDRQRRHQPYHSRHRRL
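Purified cruzain at 1.5 nM, pre-incubated 15 min with compound at room temperature in 100 mM sodium acetate pH 5.5, 5 mM DTT, 0.00005% Triton X-100. Reaction started with 2 uM Z-FR-AMC; AMC fluorescence increase over 60 s gives rate.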
Cruzain inh Det – qHTS Assay for Promiscuous and Specific Inhibitors of Cruzain (with detergent); purified cruzain, Z-FR-AMC fluorescence, 0.01% Triton; actives 0.43% (n = 200,000); Potency, µM, hits mostly inhibitors; further: nearly all actives have a fitted effect of over 40% in size
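Sodium acetate buffer (100 mM, pH 5.5) containing 5 mM DTT and 0.01% Triton X-100 hosted 1.5 nM cruzain and test compound for 15 min at room temperature. Cleavage of 2 uM Z-FR-AMC was then tracked by fluorescence.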
Large screens that a line does not name were inactive. The call rests on the fitted dose curve; in most records, active means well fitted curve in the direction sought with a large enough effect; inconclusive means small, poorly fitted or top-dose-only effect, or another doubt; inactive means no such curve, though single readings can be large; an effect the other way counts as inactive or inconclusive.

COc1ccccc1CNc1ccc(-c2nc(C(C)C)no2)cc1[N+](=O)[O-]	Cruzain noTriton inconclusive
COc1cccc(NC(=O)Nc2nnc(-c3ccccc3SCc3ccccc3)s2)c1	Cruzain noTriton 3.2µM
CCN1C(C(=O)c2ccccc2)=C(Nc2ccccc2C)c2ccccc2S1(=O)=O	Cruzain noTriton inconclusive
Cc1cc(/C=C(\C#N)C(=O)Nc2ccc(Cl)cc2)c(C)n1-c1ccc(N2CCOCC2)c([N+](=O)[O-])c1	Cruzain noTriton 7.94µM
Cc1nc2cc(C(=O)OCC(=O)NC34CC5CC(CC(C5)C3)C4)ccc2n1-c1ccccc1	none
CN1CCc2nc(SCC(=O)Nc3ccc(OC(F)(F)F)cc3)c(C#N)c(-c3cccs3)c2C1	Cruzain noTriton inconclusive
COc1ccc(CC(=O)Nc2ccc(-c3noc(-c4ccc(Cl)cc4)n3)cc2)cc1	Cruzain noTriton 4µM
CCCCCCc1cc2cc(S(=O)(=O)c3ccc(Cl)cc3)c(=O)oc2cc1O	Cruzain noTriton 13µM
Cn1cc(C(=O)NCc2ccccc2Cl)c(=O)c2cc(S(=O)(=O)N3CCCCCC3)ccc21	none
COc1ccc(-n2c(=O)c3sc4ccccc4c3n(CC(=O)Nc3ccccc3F)c2=O)cc1	none
Sc1ccc2ccccc2c1CNCc1ccccc1	none
COc1cc(Nc2nc(SCC(=O)c3ccc(Cl)c(Cl)c3)nc3ccccc23)cc(OC)c1	Cruzain noTriton 6.3µM
COc1cc(NC(=O)CSc2ccc(-c3sc(C)nc3C)nn2)cc(OC)c1	Cruzain noTriton inconclusive
O=S(=O)(c1cccc(Cl)c1)n1c(/C=C/c2ccccc2Cl)nc2ccccc21	Cruzain noTriton 7.9µM
COc1cccc(C(=O)N2CCc3c([nH]c4ccccc34)C2c2ccc(SC)cc2)c1 (stereo not given)	none
CCOc1ccc(-n2cc(-c3ccccc3)c3c(NCCc4ccccc4)ncnc32)cc1	none
CC(C)(C)c1ccc(/C=N/NC(=S)NCc2ccccc2)cc1	Cruzain noTriton inconclusive
Cc1ccc(-c2cc3nc(-c4ccc(Br)cc4)cc(N)n3n2)cc1	Cruzain noTriton 31.6µM
Nc1nc(-c2ccccc2)cc(-c2ccccc2O)n1	none
COc1ccc(OC)c(NC(=O)CN(C)S(=O)(=O)c2ccc(C(=O)N3CCOCC3)s2)c1	none
CCCn1c(O)c(/C=C2\C=NN=C2c2ccccc2)sc1=S	none
Cc1ccc2oc(-c3ccccc3C(=O)O)cc(=O)c2c1	none
CCOC(=O)c1ccc(Nc2nc3nonc3nc2Nc2cccc(C)c2C)cc1	none
CCOc1ccccc1-c1nc(-c2ccc(NC(=O)Cc3ccc(OC)cc3)cc2)no1	Cruzain noTriton 7.9µM
COCCn1c(=N)c(C(=O)NCCc2ccc(OC)cc2)cc2c(=O)n3cccc(C)c3nc21	none
COc1cccc(Cn2cnc3c(NS(=O)(=O)c4ccc(Cl)cc4Cl)c(C)c(C)cc32)c1	Cruzain noTriton 31.6µM
CCCCN1C(=O)C(O)(c2c[nH]c3ccccc23)c2cc(Br)ccc21 (stereo not given)	none
COc1ccc(Cl)cc1NC(=O)COC(=O)CNC(=O)c1ccc([N+](=O)[O-])c(C)c1	Cruzain noTriton inconclusive, Cruzain inh Det 20µM
CN(C)/C=C(\C=N\OCc1ccc(Cl)cc1Cl)C(=O)Nc1ccc(Cl)c(Cl)c1	Cruzain noTriton 20µM
Cc1sc2ncnc(SCC(=O)N3c4ccccc4Sc4ccc(Cl)cc43)c2c1C	Cruzain noTriton 7.9µM
O=C(NCCc1cn2ccccc2n1)c1ccccc1F	Cruzain noTriton inconclusive
COc1ccc(OC)c(S(=O)(=O)N2CCC(n3c(C)nc4cccnc43)CC2)c1	none
Cc1ccc(-c2onc(C)c2C)cc1S(=O)(=O)N1CCN(c2ccccc2F)CC1	none
Nc1ccc(-c2nc3ccc(C(=O)O)cc3s2)cc1	Cruzain noTriton inconclusive, Cruzain inh Det 25µM
COc1cccc(Nc2nc(-c3sc(N)nc3C)cs2)c1	Cruzain noTriton 13µM, Cruzain inh Det inconclusive
Cc1ccc(C(=O)NCC(=O)OCC(=O)Nc2ccc(Cl)cc2C(F)(F)F)cc1C	Cruzain noTriton inconclusive, Cruzain inh Det 14µM
Cc1cc(C)c(S(=O)(=O)NCCc2sc3nc(-c4ccc(F)cc4)nn3c2C)c(C)c1	none
CCCCCCCC1=CC2=C(Cl)C(=O)C(C)(OC(C)=O)C(=O)C2=CO1 (stereo not given)	none
CCC(=O)OC1(C)C(=O)C=C2C=C(CCCNC(=O)OC(C)(C)C)OC=C2C1=O (stereo not given)	none
N#Cc1cc(-c2ccccc2)nc(Oc2ccccc2)n1	Cruzain inh Det 16µM
CCN(c1ccccc1)c1nnc(NC(=O)Nc2ccccc2F)s1	none
COc1ccc(OC)c(NC(=O)c2ccc3c(=O)n(CCc4ccccc4)c(=S)[nH]c3c2)c1	Cruzain noTriton 10µM
CCN(CC)C(=O)Cn1c(=O)n(-c2ccc(Cl)cc2)c(=O)c2c3c(sc21)CCC3	none
Cc1cc(C2=NNC(=NC3CC3)SC2)c(C)n1-c1ccccc1F	Cruzain noTriton inconclusive
